TGFb SMAD3 inh: qHTS for Inhibitors of TGF-b; AID 588855, 2011; hit rate 1.2% among 410,000; HepG2 CAGA-GFP TGF-b/SMAD3 reporter, GFP fluorescence, 18 h; TGF-beta stimulated, 500 pg/mL final; Potency, µM (series often up to 46.1 µM), without a hit: at the top dose activity, negative = inhibition, most hits filed as inhibitors; further: on the % scale 0 is the no-effect control and ±100 the full control effect; nearly all actives have a fitted effect of over 65% in size
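Inhibition was scored as loss of TGF-beta-induced (500 pg/mL final, 18 hours, 37 degrees C) GFP in HEPG2 cells carrying a CAGA-GFP reporter, in DMEM with 1% FBS. Well GFP was summed per cell; Activity was normalised to unstimulated and stimulated DMSO wells, then concentration-response fitting.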
HT1080NT lethal: qHTS for induction of synthetic lethality in tumor cells producing 2HG: qHTS for the HT-1080-NT fibrosarcoma cell line | HT-1080-NT fibrosarcoma viability, CellTiter-Glo ATP luminescence, 48 h | Potency, µM (highest dose often 46.1 µM), inactives show at the highest dose activity, negative = less viability, actives largely listed as cytotoxic | hit rate 1.6% among 360,000;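 further: NT is the 2HG producing partner of a matched IDH1 knockdown line; 0% = DMSO-treated cells and -100% = media-only wells without cells; nearly all actives have a fitted effect of over 55% in size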
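HT-1080-NT fibrosarcoma cells (2HG-overproducing), 750 cells/well in RPMI with 5% FBS, dosed after 2 h and incubated 48 h at 37C. CellTiter-Glo luminescence normalized to DMSO and no-cell wells; concentration-response curves fitted and classed.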
ATXN2 expr inh: Primary qHTS for Inhibitors of ATXN expression; HEK-293 ATXN2-luciferase reporter, luminescence, 24 h; hit rate 0.72% among 360,000; Potency, µM (titrated, usually from 57 µM), inactives show top-dose activity change, negative = inhibition, usual class: inhibitors; further: on the % scale 0 is the no-effect control and ±100 the full control effect; nearly all actives have a fitted effect of over 55% in size
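ATXN2-luciferase reporter cells (luciferase flanked by upstream and downstream ATXN2 gene portions) were treated 24 h at 37 °C with compounds at up to 57 uM. SteadyGlo luminescence gave expression; GF-AFC fluorescence gave viability.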
ATXN viability: Viability Counterscreen for Primary qHTS for Inhibitors of ATXN expression. S2 cells (HEK-293 line with an ATXN2-luciferase reporter) viability, CellTiter-Fluor protease fluorescence, 24 h. Potency, µM (series often up to 56.7 µM), usual class: cytotoxic. hit rate 0.49% among 400,000. AID 651635, 2014; further: nearly all actives have a fitted effect of over 40% in size
HT1080 IDH1KD tx: qHTS for induction of synthetic lethality in tumor cells producing 2HG: qHTS for the HT-1080-IDH1KD cell line | HT-1080 IDH1 knockdown viability, ATP luminescence, 48 h | Potency, µM (top dose mostly 46.1 µM), for the others: top-dose activity, negative = toxicity, actives largely listed as cytotoxic | hit rate 2% among 360,000;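 further: 0% = DMSO wells and -100% = cell-free medium wells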
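Knockdown cells (IDH1KD HT-1080) received compounds 2 h after plating at 750 cells/well and were kept 48 h at 37 °C in 5% FBS RPMI. A CellTiter-Glo luminescence read gave % activity for curve fitting.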
HepG2 viability: qHTS for Inhibitors of TGF-b: Cytotox Counterscreen; Potency, µM (series often up to 46.1 µM), without a hit: top-dose activity change, negative = cytotoxicity, hits mostly cytotoxic; hit rate 0.76% among 410,000; HepG2 CAGA-GFP viability, ATP luminescence, 18 h
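CellTiter-Glo luminescence gave cytotoxicity after 18 hours at 37 degrees C. The cells were HepG2 CAGA-GFP in 1% FBS DMEM, stimulated with 500 pg/mL TGF-beta after compound addition. %Activity was normalised to no-cell wells (complete cell-killing) and DMSO (no toxicity), and curves were fitted and classified.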
* marks the source's active call; other numbers are inactive results; i = inactive; ? = inconclusive; / = no result shown; [ ] = dose if it differs, or a comment. Shown are actives, neighbours in structure and some others; about 3.8% of the full set was active somewhere. The call rests on the fitted dose curve; in most records, active means well fitted curve in the direction sought with a large enough effect; inconclusive means small, poorly fitted or top-dose-only effect, or another doubt; inactive means no such curve, though single readings can be large; an effect the other way counts as inactive or inconclusive. Potency means the concentration at half of the fitted maximal effect.

SMILES	TGFb SMAD3 inh	HT1080NT lethal	ATXN2 expr inh	ATXN viability	HT1080 IDH1KD tx	HepG2 viability
Cc1cnc(C)c(-c2cccc3c2OC(CNC(=O)c2cc(C)on2)C3)n1 (stereo not drawn)	/	/	/	i	/	/
Clc1ccc2c(Cl)cc[n+](CCC3CCCCC3)c2c1	-0.3%	/	/	/	/	-1.5%
CN(C)c1ccc(CC2CCc3ccccc32)cc1 (stereo not drawn)	14.6%	/	/	/	/	-17.3%
Cc1ccc(Cn2c(C(=O)O)c(CNCc3ccccc3Cl)c3ccc(C)cc32)cc1	?	/	8.4%	?	/	-6.2%
Cc1cc(C)cc(OCC(=O)N/N=C/c2ccc([N+](=O)[O-])o2)c1	?	-9.9%	?	?	-11.9%	-95.7%
COC(=O)c1cc(NC(=O)Nc2cccc(Cl)c2)ccc1Cl	15.8µM*	12.6µM*	?	i	?	-90.5%
O=C1c2ccccc2C(=O)C12OC2c1ccc(Cl)cc1Cl (stereo not drawn)	?	20.6µM*	?	?	?	20µM*
Cc1ccc(NC(=O)CSc2nc3ccccc3n2CC(=O)N2CCC(C)CC2)cc1C	-18.7%	/	9.8%	i	/	-22.1%
C=CCc1cccc(/C=N/NC(=O)CNc2cccc3ccccc23)c1O	?	?	?	?	?	-100.3%
C=CCC[C@H](Cc1ccc(F)cc1)C(=O)OC[C@H](Cc1c[nH]c2ccccc12)NC(=O)[C@H](CC=C)CC(=O)NCCO	?	-15.3%	?	?	-7.0%	-21.0%
COc1cccc2sc3ccc(C#CC4(N)CCCCC4)cc3c(=O)c12	?	-14.6%	-30.7%	?	-14.4%	-97.9%
CC(C(=O)Nc1ccccc1)n1nnc2sc3c(c2c1=O)CCCC3 (stereo not drawn)	14.1µM*	/	-14.0%	i	/	-25.7%
CCC(=O)Nc1ccc(SC#N)cc1C	?	?	-13.9%	?	7.94µM*	-42.0%
COP(=O)(OC)c1ccc(NCc2cc(O)ccc2O)cc1	-12.2%	-0.6%	9.4%	i	0.5%	7.7%
OCCN(CCO)CC(O)COc1ccc(Br)cc1 (stereo not drawn)	-7.5%	4.4%	/	?	-0.4%	-15.2%
c1ccc(-n2nnnc2-c2cccc3ccccc23)cc1	-29.0%	5.8µM*	-15.4%	i	8.2µM*	-17.7%
COc1ccc(-c2cn3cc(C)ccc3n2)cc1F	?	-8.6%	?	i	-2.2%	15.8µM*
Cc1nn(CCc2nn[nH]n2)c2nc(-c3ccc(C4CCCCC4)cc3)cc(C(F)(F)F)c12	?	23.1µM*	-16.2%	i	?	-9.2%
COCOCCn1cc(CN2CCS(=O)(=O)N(Cc3ccc(-c4ccc(Cl)c(Cl)c4)cc3)C(C)C2=O)nn1 (stereo not drawn)	?	23.1µM*	28.2µM*	/	?	-108.8%
Oc1cccc2c(CC(O)c3c[nH]c4ccccc34)ccnc12 (stereo not drawn)	?	/	/	/	/	-3.2%
CCN(CC)CCNC(=O)c1ccc(NC(=O)c2ccccc2-c2ccc(C(F)(F)F)cc2)cc1	?	23.1µM*	?	i	18.4µM*	-50.8%
CCCC(=O)NC1CCc2cc(OC)c(OC)c(OC)c2-c2ccc(OC)c(=O)cc21 (stereo not drawn)	?	?	5.7%	i	?	-25.3%
CN(C(=O)C1CCCN(c2ncnc3c2nc2n3CCCCC2)C1)c1cccc(Cl)c1 (stereo not drawn)	?	?	-33.5%	i	?	-22.7%
CCOC(=O)c1c(C)[nH]c(C)c1S(=O)(=O)NCCN1CCN(c2cc(Cl)ccc2C)CC1	11.2µM*	?	/	i	?	-115.0%
OC1(c2cccnc2)CCN(Cc2ccc3c(c2)CN(Cc2cccc4nccnc24)CCO3)CC1	/	/	/	i	/	/
SMILES	TGFb SMAD3 inh	HT1080NT lethal	ATXN2 expr inh	ATXN viability	HT1080 IDH1KD tx	HepG2 viability
CC(C)CNC(=O)CSc1nc2scc(-c3ccccc3)c2c(=O)[nH]1	?	-7.7%	-8.2%	?	-0.1%	-31.9%
Cc1c(C(=O)OC2CCCCC2)[nH]c2c1C(=O)CC(c1ccccc1)C2 (stereo not drawn)	36.0%	/	4.6%	i	/	7.2%
CCN(CC)c1nc(-c2ccccn2)nc(-c2ccccc2)c1C#N	?	-26.4%	4.47µM*	?	-16.0%	-36.4%
COc1cccc2c1C(=O)c1c(O)c3c(c(O)c1C2=O)CC(O)(C(=O)CO)CC3OC1CC(N(C)C)C(O)C(C)O1 (stereo not drawn)	0.794µM*	?	?	/	0.411µM*	1.9%
CCCCC(CC)CNC(=O)CN1C(=O)CSc2ccc(S(=O)(=O)N3CCOCC3)cc21 (stereo not drawn)	?	/	/	/	/	-16.7%
CCCCCCCCN1C(=O)[C@H](CC(=O)N2CCN(C(=O)C3CC3)CC2)C[C@@]2(C(=O)OCC)CCCC=C12	/	?	?	14.1µM*	?	/
Cn1c(Cl)cnc1C1CC(=O)c2cc(Cl)ccc2O1 (stereo not drawn)	?	?	?	/	9.2µM*	-57.0%
O=C(CCOc1ccccc1)N1CCN(c2ccc(O)cc2)CC1	2.6%	1.46µM*	?	?	4.61µM*	5.6%
COc1ccc(Oc2c(Cl)cnn(-c3ccc(Cl)c(Cl)c3)c2=O)cc1	-3.4%	18.4µM*	?	?	?	-31.6%
Cc1ccc(C(=O)N2N=C(c3ccc(Br)cc3)CC2c2ccccc2O)cc1 (stereo not drawn)	?	14.6µM*	?	/	14.6µM*	-109.0%
Cc1onc(-c2ccccc2)c1C(=O)Nc1nnc(C(C)C)s1	-0.5%	24.5%	0.8%	i	17.7%	-1.5%
COc1cccc(NC(=O)C(NCC2CCCCC2)c2ccccc2)c1 (stereo not drawn)	15.5%	1.3%	9.1%	i	0.4%	-43.4%
ClC(Cl)c1nnc(-c2ccccc2)c(-c2c[nH]c3ccccc23)n1	12.6µM*	4.4%	-18.8%	i	0.0%	-57.1%
Cc1ccccc1N1CCN(C(=O)C2CCC(=O)N(C3CCCC3)C2)CC1 (stereo not drawn)	-7.4%	4.4%	-12.0%	i	8.8%	-6.8%
COc1cc(=O)n2c(c1C(=O)N(C)Cc1nonc1C)CCN(Cc1ccc(F)cc1)CC2	/	/	/	i	/	/
CCCCN(CC)CCCNC(=O)c1cc2c(=O)[nH]c3ccccc3c2s1	-3.6%	?	1.6%	i	?	-22.2%
COc1cc(-c2nc(CCNC(=O)c3ccco3)cs2)cc(OC)c1OC	4.7%	-15.7%	-6.7%	i	-26.6%	-4.3%

Bioassay records as filed in PubChem BioAssay.
